{"source": "PubChem BioAssay AID1117264", "about": "(The Scripps Research Institute Molecular Screening Center, 2014)", "note": "In all, about 89,000 compounds went through this assay and about 440 (0.49%) were called active.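 How the source made its calls: active means inhibition above the mean inhibition across all screened compounds plus 3 SD (cut at about 11% in these data); inactive means the rest.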 What follows is part of a selection rich in actives, with near analogues and random picks from the rest.", "data": [{"molecular_target": "RNA-editing ligase 1, mitochondrial (Trypanosoma brucei brucei) (UniProt P86926)", "sequence (P86926 whole entry, looked up)": "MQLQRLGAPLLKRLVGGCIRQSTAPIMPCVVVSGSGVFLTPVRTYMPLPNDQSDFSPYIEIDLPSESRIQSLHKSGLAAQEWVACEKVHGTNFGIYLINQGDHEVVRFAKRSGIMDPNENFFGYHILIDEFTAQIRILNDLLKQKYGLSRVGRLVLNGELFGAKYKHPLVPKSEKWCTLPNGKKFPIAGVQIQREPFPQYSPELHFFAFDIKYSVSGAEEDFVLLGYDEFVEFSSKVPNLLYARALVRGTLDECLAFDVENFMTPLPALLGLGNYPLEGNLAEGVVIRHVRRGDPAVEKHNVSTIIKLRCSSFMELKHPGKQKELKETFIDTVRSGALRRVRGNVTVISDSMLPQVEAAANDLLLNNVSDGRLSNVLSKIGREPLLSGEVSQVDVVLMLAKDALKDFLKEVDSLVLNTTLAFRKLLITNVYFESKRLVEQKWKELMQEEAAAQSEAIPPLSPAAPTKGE", "experiment": "T. brucei editing ligase REL1 blockade – biochemical, FRET fluorescence, primary screen (AID 1117264);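 further: 0% = plate median of test wells and 100% = NSC42067 control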", "details": "TbREL1 RNA ligation, at 9.66 µM, active compounds read high", "values": [{"smiles": "O=C(COC(=O)/C=C/c1ccc2c(c1)OCO2)NC1CCS(=O)(=O)C1", "note": "(centres undefined)", "inhibition": "-1.84% (inactive)"}, {"smiles": "Cc1ccc2c(CN3CCN(S(=O)(=O)c4ccccc4C(F)(F)F)CC3)cc(=O)oc2c1", "inhibition": "6.44% (inactive)"}, {"smiles": "Nn1c(SCC(=O)NC2CCCc3ccccc32)nnc1C1CC1", "note": "(centres undefined)", "inhibition": "0.24% (inactive)"}, {"smiles": "CN1CCC(=NNC(=O)c2ccc(N(Cc3ccc(Cl)cc3)S(C)(=O)=O)cc2)CC1", "inhibition": "0.47% (inactive)"}, {"smiles": "CCNC(=O)N1CCCC(C(=O)c2ccc(-c3ccccc3)cc2)C1", "note": "(centres undefined)", "inhibition": "-3.04% (inactive)"}, {"smiles": "O=C(Nc1cccc(F)c1)NC1CCCc2ccccc21", "note": "(centres undefined)", "inhibition": "4.99% (inactive)"}, {"smiles": "Nc1ncnc2c1ncn2[C@@H]1O[C@H](C(=O)N[C@@H](CCc2ccccc2)C(=O)NCC(=O)N2CCOCC2)[C@@H](O)[C@H]1O", "inhibition": "-1.68% (inactive)"}, {"smiles": "CC(C)Cn1c(N)c(C(=O)NCc2cccs2)c2nc3ccccc3nc21", "inhibition": "44% (active)"}, {"smiles": "CCOc1ccc(C(=O)CCC(=O)Nc2ccncc2)cc1", "inhibition": "-0.23% (inactive)"}, {"smiles": "COC(=O)C1=C(C)N(Cc2cccc(C(F)(F)F)c2)C(=NCc2ccccc2)NC1c1ccc(Cl)cc1", "note": "(centres undefined)", "inhibition": "10.5% (inactive)"}, {"smiles": "N/C(=N\\OC(=O)Cc1ccc([N+](=O)[O-])cc1)c1ccccn1", "inhibition": "5.64% (inactive)"}, {"smiles": "Cc1ccc(S(=O)(=O)N(C)C)cc1NC(=O)COC(=O)c1c(C)noc1C", "inhibition": "-2.07% (inactive)"}, {"smiles": "Fc1cc(Br)ccc1NC(=S)Nc1cccnc1", "inhibition": "-1.64% (inactive)"}, {"smiles": "NC(=O)COC(=O)c1ccc2c(c1)C(=O)N(Cc1ccco1)C2=O", "inhibition": "-0.09% (inactive)"}, {"smiles": "CC(=O)N(CN1C(=O)C2C3C=CC(C3)C2C1=O)c1cccc(Cl)c1", "note": "(centres undefined)", "inhibition": "-2.46% (inactive)"}, {"smiles": "O=C(CSc1nccn1-c1cccc(F)c1)NC1CCCC1", "inhibition": "-3.03% (inactive)"}, {"smiles": "O=C(Nn1cc(C(=O)N2CCN(c3ccccc3F)CC2)c2ccccc2c1=O)c1cnccn1", "inhibition": "12.8% (active)"}, {"smiles": "O=C(NCC(c1ccco1)N1CCc2ccccc21)c1cccc(F)c1", "note": "(centres undefined)", "inhibition": "-8.09% (inactive)"}, {"smiles": "CC[C@@H](C)[C@@H]1CN([C@@H](C)CN2CCC[C@H]2CN2C(N)=NC[C@H]2C(C)C)C(=N)N1CCc1ccc(Cl)c(Cl)c1", "inhibition": "14% (active)"}, {"smiles": "Cc1c(C(=O)OCC(=O)N2CCCC2=O)oc2ccccc12", "inhibition": "-0.28% (inactive)"}, {"smiles": "CC(=O)Nc1ccc(NC(=O)[C@@H](NC(=O)c2cccc(C)c2)C(C)C)cc1", "inhibition": "1.63% (inactive)"}, {"smiles": "Cc1ccc(Cn2c(C)c(C(=O)NCc3ccccc3C(F)(F)F)sc2=O)cc1", "inhibition": "0.6% (inactive)"}, {"smiles": "O=C(Oc1cccc(NC2=NS(=O)(=O)c3ccccc32)c1)c1ccncc1", "inhibition": "0.38% (inactive)"}, {"smiles": "COc1ccccc1-n1cnc2cc(NS(=O)(=O)c3ccccc3)ccc21", "inhibition": "0.63% (inactive)"}, {"smiles": "Cc1c(Cl)cccc1NC(=O)NCCCN1CCCC1=O", "inhibition": "5.26% (inactive)"}, {"smiles": "Cc1ccc(CN(Cc2cccnc2)C(=S)Nc2cccc(Cl)c2C)cc1", "inhibition": "-3.35% (inactive)"}, {"smiles": "COc1ccc(NC(=O)CCN2C(=O)/C(=C/c3ccc4c(c3)OCO4)SC2=S)cc1", "inhibition": "-1.87% (inactive)"}, {"smiles": "COCc1c(N)c(C)nc(Cl)c1C#N", "inhibition": "11.8% (active)"}, {"smiles": "COc1cc(/C=C/C(=O)OCC(=O)NC2CC2)cc(OC)c1OC", "inhibition": "8.18% (inactive)"}, {"smiles": "CCc1ccc(CN2C(=O)c3ccccc3C2C(=O)NCC2CCCO2)cc1", "note": "(centres undefined)", "inhibition": "-0.89% (inactive)"}, {"smiles": "Cc1cccc(NC(=O)CN2CCN(CC(=O)NCC3(N4CCCCC4)CCCCC3)CC2)c1C", "inhibition": "-4.34% (inactive)"}, {"smiles": "Cc1cc(=O)oc2cc(OCC(=O)Nc3nnc(C4CC4)s3)ccc12", "inhibition": "4.82% (inactive)"}, {"smiles": "Cc1cc(NC(=O)C(C)N2C(=O)c3ccccc3S2(=O)=O)no1", "note": "(centres undefined)", "inhibition": "3.27% (inactive)"}, {"smiles": "CNc1nc(Nc2ccc(C)c(Cl)c2)nc(N)c1[N+](=O)[O-]", "inhibition": "13.4% (active)"}, {"smiles": "COc1cc(NS(=O)(=O)c2ccc(NC(C)=O)cc2)cc(OC)c1", "inhibition": "0.52% (inactive)"}, {"smiles": "C[C@H](NC(=O)c1[nH]cnc1C(=O)Nc1nccs1)c1ccccc1", "inhibition": "2.49% (inactive)"}, {"smiles": "CSc1ccc(C=Nn2c(-c3ccc(F)cc3)n[nH]c2=S)cc1", "inhibition": "-3.89% (inactive)"}, {"smiles": "COc1cccc(CNC(=O)COC(=O)CN2C(=O)NC3(CCCCC3C)C2=O)c1", "note": "(centres undefined)", "inhibition": "1.52% (inactive)"}, {"smiles": "Cc1cc(C)c(OCC(=O)N(Cc2cccs2)C2CCS(=O)(=O)C2)c(C)c1", "note": "(centres undefined)", "inhibition": "2.35% (inactive)"}, {"smiles": "CN1CCN(/N=C2/C(=O)Nc3ccc([N+](=O)[O-])cc32)CC1", "inhibition": "11.2% (active)"}, {"smiles": "CCOC(=O)C1CCN(CC(=O)Nc2ccc(OC)c(S(=O)(=O)N3CCCCC3)c2)CC1", "inhibition": "2.37% (inactive)"}, {"smiles": "Cc1cc(C)nc(NC(=S)N2CCN(c3ccc(C(F)(F)F)cn3)CC2)c1", "inhibition": "-3.25% (inactive)"}, {"smiles": "O=C(NNC1CC(=O)N(c2cccc(Cl)c2)C1=O)c1cccnc1", "note": "(centres undefined)", "inhibition": "0.41% (inactive)"}, {"smiles": "O=C(Cn1nnc(N2CCCCC2)n1)c1ccc(Cl)c(Cl)c1", "inhibition": "2.76% (inactive)"}, {"smiles": "O=C(OCC(=O)N1CCCC1)c1ccc(Cl)nc1", "inhibition": "4.11% (inactive)"}, {"smiles": "CC(Oc1ccccc1)C(=O)Nc1c2c(nn1-c1ccccc1)CS(=O)C2", "note": "(centres undefined)", "inhibition": "0.74% (inactive)"}, {"smiles": "Cc1cc(C)cc(N(CC(=O)NC2CCCC2)C(=O)CCC(=O)Nc2cc(C)on2)c1", "inhibition": "0.2% (inactive)"}, {"smiles": "Cc1cc(NS(=O)(=O)c2ccc(NC(=O)CSc3nnc(SCc4ccc(F)cc4)s3)cc2)nc(C)n1", "inhibition": "1.56% (inactive)"}, {"smiles": "O=C1CCC/C=C\\C[C@@H](CC(=O)N(CCO)Cc2ccccc2)C(=O)NCCO1", "inhibition": "3.07% (inactive)"}, {"smiles": "O=C(Nc1ccc(N2CCN(C(=O)c3ccccc3)CC2)c(Cl)c1)c1ncn[nH]1", "inhibition": "-4.97% (inactive)"}, {"smiles": "CCOc1ccc(NC(=O)CCCCCN2C(=O)[C@@H]3Cc4ccccc4CN3C2=O)cc1", "inhibition": "-0.69% (inactive)"}, {"smiles": "O=C(N/N=C/c1cccc([N+](=O)[O-])c1)c1ccncc1", "inhibition": "7.99% (inactive)"}, {"smiles": "COc1ccc(C(C(=O)Nc2c(C)cccc2C)N2CCN(c3ccc(C)cc3)CC2)cc1", "note": "(centres undefined)", "inhibition": "23.2% (active)"}, {"smiles": "S=C(NCc1ccco1)NCc1ccccc1Cl", "inhibition": "-2.97% (inactive)"}, {"smiles": "Cc1ccc(Nc2nc(N)nc(CN3CCN(Cc4ccccc4)CC3)n2)cc1Cl", "inhibition": "-4.51% (inactive)"}, {"smiles": "Cc1cc(C)cc(NC(=O)NC2CCCCCCC2)c1", "inhibition": "4.83% (inactive)"}, {"smiles": "COc1cccc(NC(=O)CN(C)C(=O)CSCc2nc3scc(-c4cccs4)c3c(=O)[nH]2)c1", "inhibition": "-0.31% (inactive)"}, {"smiles": "CC1CCCCC12NC(=O)N(CC(=O)N1CCN(c3ccccc3)CC1)C2=O", "note": "(centres undefined)", "inhibition": "-1.93% (inactive)"}, {"smiles": "O=C(NCc1ccccc1)[C@H]1CCCN1C(=O)[C@H]1CCCN1C(=O)N1CCOCC1", "inhibition": "-0.82% (inactive)"}]}]}
